Structures are written as SMILES. In all, about 220,000 compounds went through this assay and about 2,000 (0.91%) were called active. About 2% were inconclusive and are not listed. The list is a sample of the results. Results with a measured potency or affinity are listed apart. Values without a mark were called inactive. Cut-off read from the data, not from the text of the source: inconclusive = inhibition above about 80% without an active follow-up result; inactive = below that; test concentration not stated here.

The nature of this assay: M. tuberculosis H37Rv growth inhibitors, H37Rv strain (AID 1626).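 Note: bacteria incubated seven days before Alamar blue readout; 0% = bacteria only wells and 100% = bacteria with antibiotic wells.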 The following applies: active compounds read high, concentration not given here.
In the case of `O=C1C2C3CCC(C3NCc3ccccc3)C2C(=O)N1Cc1ccccc1` (stereo not drawn), the inhibition was -0.18%.

On to `OC(CSc1ccc(F)cc1)CN1CCN(c2ccccc2)CC1` (stereo not drawn), for which the inhibition was 2.78%. As for `Cc1nc(-c2nc(-c3c(C(=O)NNC(=O)Nc4ccccc4)noc3C)cs2)cs1`, the figure is 1.03%; as for `Cc1nc(NC(=O)c2cc(-n3cnnc3)ccc2Cl)ccc1Br`, 0.92%; as for `COc1ccc(CC(=O)OCC(=O)NC(=O)NC23CC4CC(CC(C4)C2)C3)cc1`, 0.65%. As to `O=C(COC(=O)c1ccc(-c2ccc([N+](=O)[O-])cc2)o1)NC(=O)NC1CCCCC1`, the inhibition was 31%. As for `O=C(NC12CC3CC(CC(C3)C1)C2)c1ccc(=O)oc1`, the figure is -2.56%; as for `O=C(NC12CC3CC(CC(C3)C1)C2)c1ccccc1`, 2.5%.

For the molecule `CCN(Cc1cc2ccc(C)cc2[nH]c1=O)C(=O)c1cccnc1`, the inhibition is 3.56%.

Consider `COCCSc1nnc(NS(=O)(=O)c2ccc(C)cc2)s1`, for which the inhibition was -4.12%. Take `O=C(CSc1nnc(-c2ccco2)n1Cc1ccccc1)OC1CCCCC1`: the inhibition was -11.8%.

For the molecule `N/C(=N\OC(=O)/C=C/c1ccccc1)c1ccc(Cl)cc1`, the inhibition was 1.43%. As for `COC(=O)c1cc(C#N)c(N2CCOCC2)nc1C`, the figure is -9.18%; as for `O=C(O)c1ccccc1-c1ccc(/C=C/c2cc(C(F)(F)F)[nH]c(=O)n2)o1`, -2.38%.

As to `O=C(O)c1cc(Cl)ccc1-c1ccc(/C=C/c2cc(C(F)(F)F)[nH]c(=O)n2)o1`, the inhibition was -1.69%. As for `Cc1ccc(S(=O)(=O)Nc2cc(C(C(=O)OC(C)C)C(=O)C(F)(F)F)c(O)c3ccccc23)c(C)c1` (stereo not drawn), the figure is -10.5%; as for `CCc1nc(N)c(C#N)c(-c2ccc(OC)c(OC)c2)c1C`, -2.13%; as for `O=C(/C=C/c1ccc(OCCCF)cc1)Nc1ccnc(-c2cccnc2)n1`, -6.59%.

With `COc1ccc(CNC(=O)/C=C/c2ccc(OCCCF)cc2)cc1`, the inhibition is 11.3%. Take `O=C(Nc1ccc2nc(SCc3ccc(Cl)cc3)sc2c1)c1ccccc1C(=O)N1CCOCC1`: the inhibition is 4.76%. As for `CC(=O)Nc1ccc2nc(SCC(=O)N3CCOCC3)sc2c1`, the figure is 5.08%; as for `CCCn1c(=O)c(C(=O)NCc2ccc(OC)c(OC)c2)c(O)c2ccccc21`, -0.33%.

For `COc1ccc(-c2nc(NC(=O)c3nc4nccc(C)n4n3)sc2C)cc1`, the inhibition was -7.46%.

For `Cc1ccc(-c2nc(NC(=O)c3cc(C(C)(C)C)nn3C)sc2C)cc1Cl`, the inhibition is 78.4%.

With `C1CN(CC2CCN(c3nc4nonc4nc3N3CCSCC3)CC2)CCO1`, the inhibition is -0.53%. As for `CCCCc1ccc(NC(=O)N[C@@H](C)C(=O)O)cc1`, the figure is 0.78%. In the case of `CCCCc1ccc(NC(=O)CC(C)=O)cc1`, the inhibition was 77.5%.

With `CCCCc1ccc(NC(=O)OC)cc1`, the inhibition is 58%. Consider `CCCCc1ccc(NC(=O)CC(C)(C)C)cc1`, for which the inhibition is 5.76%. As for `CCN(CC)C(=O)C1=C(C)Nc2ncnn2C1c1cccnc1` (stereo not drawn), the figure is -0.97%; as for `Cc1nn2c(-c3ccccc3)ccnc2c1-c1ccccc1`, -0.56%; as for `OCC1OC(n2nnc3ccccc32)C(O)C(O)C1O` (stereo not drawn), -9.39%. Turning to `Cc1cc(NC(=O)CCl)on1`, the inhibition was 0.735%.

In the case of `Cc1cc(NC(=O)CCl)no1`, the inhibition was 65%. Regarding `CSc1nc(=O)n2cc(C)ccc2n1`, the inhibition is 0.11%. As for `CCOC(=O)C(NC(C)=O)(Nc1ccc(S(=O)(=O)Nc2cc(C)nc(C)n2)cc1)C(F)(F)F` (stereo not drawn), the figure is -6.92%; as for `Cc1ccc(NC(=O)c2ccc(CSc3ccccn3)cc2)cc1`, 14.1%; as for `O=C(Nc1ccccc1)c1ccc(CSc2ncccn2)cc1`, 3.69%. On to `CCOC(=O)C(=CNc1ccc(Oc2cncc(Cl)c2)nc1)C(=O)OCC`, for which the inhibition is 2.61%.

`O=C(Nc1ccc(-n2nncc2-c2ccco2)cc1)c1ccc(F)cc1`: the inhibition is 0.33%.

In the case of `Cc1onc(-c2ccccc2Cl)c1C(=O)Nc1ccc(-n2nncc2-c2ccco2)cc1`, the inhibition is 68%. `Cc1ccc(-c2nnn(CC(=O)N3CCCCC3)n2)o1`: the inhibition is -0.84%. In the case of `CC(OC(=O)C1=COCCO1)C(=O)Nc1ccccc1C#N` (stereo not drawn), the inhibition is -7.04%. Turning to `CC(C)(C)NC(=O)Nc1ccc(Br)cc1`, the inhibition was -1.24%. As for `CCC(C)NC(=O)Nc1ccc(Br)cc1` (stereo not drawn), the figure is 1.26%. As for `COc1c(Cl)cc(Cl)cc1C(=O)Nc1ccc(NC(=O)c2cccs2)cc1`, the figure is 56.1%; as for `COc1ccc(C(=O)/C=C\c2ccc(NC(=O)c3cccs3)cc2)cc1`, -0.27%.

Turning to `CC1SCC(=O)N(CC(=O)Nc2ccc3c(c2)OCCO3)C1=O` (stereo not drawn), the inhibition is 2.44%. As for `Cc1ccc(S(=O)(=O)/N=C(\c2ccc(F)cc2)n2c(C)nc3ccccc32)cc1`, the figure is 4.23%. As for `Nc1nc2ccccc2n1C(=O)CCc1ccccc1`, the figure is 0.09%; as for `Nc1nc2ccccc2n1C(=O)c1ccco1`, 2.98%. As for `Cn1c(CNC(=O)c2ccc(F)cc2)nc2ccccc21`, the inhibition is -0.81%.

As to `O=C(COc1ccc2ccccc2c1)N1c2ccccc2Sc2ccccc21`, the inhibition is 2.2%. With `CN(Cc1ccccc1)S(=O)(=O)c1ccc(NS(C)(=O)=O)cc1`, the inhibition was -4.2%. As to `CC(=O)Nc1cc(Br)ccc1O`, the inhibition was 3.76%. As for `CN(Cc1ccccc1)C(=O)c1cc2ccccc2o1`, the figure is 6.83%. As for `CCOc1cc(C(=O)Nc2ccc(F)cc2)cc(Br)c1OC`, the figure is 9.07%; as for `CCN(CC)c1ccc(/C=N/OCC(=O)N2CCCc3ccccc32)cc1`, 1.23%; as for `CNc1c([N+](=O)[O-])cnn1-c1ccccc1Cl`, 4.21%. In the case of `Cc1ccccc1-c1cnn(-c2cccc([N+](=O)[O-])c2)c1N`, the inhibition is 5.3%. On to `O=C(CSc1nnc(NC(=O)Cc2ccccc2)s1)NCc1ccco1`, for which the inhibition is -1.92%. As for `O=C(O)c1sccc1S(=O)(=O)c1ccccc1`, the figure is -0.34%; as for `Cn1nccc1C(=O)Oc1ccc(/C=N/NC(=O)c2ccccc2O)cc1`, -6.68%. As for `Cc1nnc(Cl)c2nn(-c3ccccc3)c(C)c12`, the figure is -0.17%. As for `CC(C)(C)OC(=O)NCCCCCc1nnc(SCc2ccc(F)cc2)o1`, the figure is 60.9%.

For the molecule `Cc1cccc(CSc2nnc(CCNC(=O)OC(C)(C)C)o2)c1`, the inhibition is 15%.

In the case of `Cc1ccc(CSc2nnc(CCNC(=O)OC(C)(C)C)o2)cc1`, the inhibition is 7.99%. `CC(C)(C)OC(=O)NCCCCCc1nnc(SCc2cccc(F)c2)o1`: the inhibition is 75%. In the case of `O=S(=O)(NC1CCCc2ccccc21)c1cnc[nH]1` (stereo not drawn), the inhibition is 1.01%. With `O=C(COC(=O)c1cccs1)c1ccc2ccccc2c1`, the inhibition is 7%.

On to `Nc1ccccc1C(=O)OCC(=O)c1ccc2c(c1)OCCO2`, for which the inhibition was -1.04%. For `Nc1nc(N)c(N=Nc2ccc(SCC(=O)O)cc2)c(=O)[nH]1`, the inhibition is -4.15%. As for `CN(C)S(=O)(=O)N(CC(=O)NCCSCc1ccccc1)c1ccccc1`, the figure is 22.6%; as for `Cc1ccc(CN2CCN(Cc3ccncc3)CC2CCO)o1` (stereo not drawn), -0.74%; as for `CCN(CC)CCOC(=O)c1ccc([N+](=O)[O-])cc1`, 1.65%.

In the case of `O=C1c2ccccc2C(=O)N1c1ccc(Cl)cc1`, the inhibition is -5.9%. Consider `Cc1ccc(N2C(=O)C3C(c4ccccc4)(C2=O)C3(c2ccccc2)c2ccccc2)cc1` (stereo not drawn), for which the inhibition is 7.89%. As for `CCc1ccccc1N1C(=O)c2cccc3c(N4CCOCC4)c([N+](=O)[O-])cc(c23)C1=O`, the figure is 7.95%; as for `Cc1cccc(N2C(=O)c3cccc4c(N5CCCCC5)c([N+](=O)[O-])cc(c34)C2=O)c1C`, 9.67%; as for `COCCNS(=O)(=O)c1cc(-c2nn(C)c(=O)c3ccccc23)ccc1C`, -0.86%. As for `Cc1sc2nc(COC(=O)c3cccc(OC(F)F)c3)[nH]c(=O)c2c1C`, the figure is 11.1%; as for `Cc1ccc(NC(=O)COC(=O)c2ccc([N+](=O)[O-])s2)c(C)c1`, 9.26%. As for `COc1ccccc1NC(=O)C(=O)N/N=C/c1ccc([N+](=O)[O-])s1`, the figure is 4.5%; as for `Cc1ccccc1NC(=O)/C=C/c1cccs1`, -3.01%. As for `Cc1cc([N+](=O)[O-])ccc1NC(=O)/C=C/c1cccs1`, the inhibition is -0.49%.

With `CCNc1nc(NCC)nc(SCCOc2ccc(C)cc2)n1`, the inhibition is 15.1%.

Take `COc1ccc(S(=O)(=O)NCC2CCCN(C(=O)c3ccco3)C2)cc1` (stereo not drawn): the inhibition was -5.58%.

`Cc1cc(CNC(=O)CC2C(=O)NCCN2CC(c2ccccc2)c2ccccc2)on1` (stereo not drawn): the inhibition was 1.54%. As for `Cn1ncc2c(Nc3ccc(O)cc3)nc(Cl)nc21`, the figure is -3.66%; as for `Cn1ncc2c(Nc3ccccc3Cl)nc(Nc3ccccc3Cl)nc21`, 29.2%; as for `COc1ccc(-n2c(SCC(=O)O)nc3sc4c(c3c2=O)CCC4)cc1`, -7.18%.

With `CCCn1c(Nc2ccc(Cl)cc2)nc2ccccc21`, the inhibition was 3.28%. As for `Cc1nc2ccccc2n1Cc1n[nH]c(=S)n1-c1ccc(Cl)cc1`, the figure is -9.13%. As for `NS(=O)(=O)c1ccc(N=Nc2c(-c3ccccc3)[nH]n(-c3nc(-c4ccccc4)cs3)c2=O)cc1`, the figure is 15.4%; as for `CCc1c(C)[nH]n(-c2nc(-c3ccccc3)cs2)c1=O`, 5.2%; as for `CC(C)[C@H](NC(=O)NCc1ccc(F)cc1)C(=O)O`, -4.85%.

Take `COc1ccc(C(NC(=O)c2ccc(F)cc2)c2ccccc2)cc1` (stereo not drawn): the inhibition was -2.49%. As for `COc1ccc(-c2noc(CCCC(=O)Nc3cccnc3)n2)cc1OC`, the figure is -1.27%.

A word on the inhibition: it is the change of the read-out against control, counted positive when it falls.

The values above are taken from PubChem BioAssay AID1626 (SRMLSC, 2009).
